# D3 ag: agonists of human D3 dopamine receptor; P35462; D3R DiscoveRx beta-arrestin cells, luminescence, 90 min; max activation, %; actives 0.58% (n = 410,000); AID 652048; in the data active means max activation above about 30%; further: 0% is about no effect
#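 Agonist mode: compounds and dopamine controls were applied to plated cells for 90 min at 37 degrees C after an overnight attachment at 1500 cells/well. Luminescent read-out followed 30 - 60 minutes at room temperature with DiscoveRx detection reagent.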
# D1 antagonist: antagonists of human D1 dopamine receptor; activity change, negative = inhibition, % at 10 µM; HEK293 TREx D1 cells, calcium flux, dopamine EC80; stronger effect = lower value; actives 3.2% (n = 360,000); AID 504652; in the data active means activity change below about -30%; further: on the % scale 0 is the no-effect control and ±100 the full control effect
# Target sequence (P21728 whole entry, looked up): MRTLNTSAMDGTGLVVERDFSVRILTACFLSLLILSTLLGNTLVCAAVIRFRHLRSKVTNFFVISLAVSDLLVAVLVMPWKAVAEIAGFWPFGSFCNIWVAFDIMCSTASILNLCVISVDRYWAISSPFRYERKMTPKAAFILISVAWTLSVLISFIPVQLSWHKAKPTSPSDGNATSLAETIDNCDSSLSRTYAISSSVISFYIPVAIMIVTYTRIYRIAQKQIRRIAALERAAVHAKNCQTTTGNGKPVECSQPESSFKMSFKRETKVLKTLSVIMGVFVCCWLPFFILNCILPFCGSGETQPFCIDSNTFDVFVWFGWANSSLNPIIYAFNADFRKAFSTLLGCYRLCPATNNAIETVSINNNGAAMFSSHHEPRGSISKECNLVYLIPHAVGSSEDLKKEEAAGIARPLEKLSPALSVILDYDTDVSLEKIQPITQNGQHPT
#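 Calcium flux readout: force-coupled, inducible Hek293 Trex D1 line, cells induced overnight at 30 C with tetracycline, dye-loaded 30–90 min at RT. Antagonism scored against EC80 dopamine challenge given 180 s after compound.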
# DRD3 antagonist: antagonists of human D3 dopamine receptor; P35462; actives 2.5% (n = 360,000); D3R cells, DiscoveRx beta-arrestin luminescence, antagonist mode; stronger effect = lower value; AID 652054; max response, negative = inhibition, %; in the data active means max response below about -50%; inconclusive means no clear call, values can overlap the other calls; further: on the % scale 0 is the no-effect control and ±100 the full control effect
#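 Cells expressing the human receptor were seeded at 1500 cells/well, incubated overnight at 37 degrees C in 5% CO2, then exposed to library compounds with dopamine controls for 90 minutes at 37 degrees C before luminescent detection.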
# D1 potentiator: potentiators of human D1 dopamine receptor. HEK293 TREx D1 cells, calcium flux, dopamine EC20 potentiation. potentiation, % at 10 µM. actives 0.036% (n = 360,000). AID 504651; in the data active means potentiation above about 30%; further: 0% is about no effect
# D1 ag: human D1 receptor agonism | P21728 | actives 1% (n = 360,000) | activation, % at 2 µM | HEK293 T-REx D1 cells, calcium flux, agonist mode | AID 504660; in the data active means activation above about 30%; further: 0% is about no effect
#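 Tetracycline-induced HEK293 TREx D1 cells, force-coupled to calcium signalling, were dye-loaded with a no-wash calcium kit. Compound was pin-added after a 10 s baseline. Fluorescence was read kinetically at 1 cycle/s for 180 s, with calcium rises flagged as agonism.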
# * hit, by the source's call; ? = inconclusive; . = no result shown; ! = not confirmed by another sample. Most compounds without a hit are left out; they make up all but 6% or so of the library.
SMILES,D3 ag,D1 antagonist,DRD3 antagonist,D1 potentiator,D1 ag
CCC(=O)Nc1sc2c(c1C#N)CCC2,-6,0,-6,-5,1
NNc1nc(Nc2ccc([N+](=O)[O-])cc2)nc(N2CCCCCC2)n1,-25,3,-52*,-4,3
COC(=O)CCC(=O)Nc1cccc(C(=O)Nc2cccc(Cl)c2)c1,0,7,13,-2,31*
O=C(COC(=O)Cc1c(F)cccc1Cl)NCCC1=CCCCC1,1,6,-2,-11,20
CN(C)c1ccc(NC(=S)c2ccc3ccccc3n2)cc1,-6,2,-51*,8,2
CC1CN(C(=O)Nc2ccc3snnc3c2)c2ccccc21 (stereo not drawn),-7,-63*,15,-7,4
CCOc1ccc(CN2CCN(C(=O)c3ccco3)CC2)cc1,25,-1,0,-4,3
Cc1ccsc1/C=C/c1n[nH]c(=O)c(C#N)c1C,4,-33*,1,0,0
Cc1ccc(O)c(-c2cc(C(F)(F)C(F)F)[nH]n2)c1,3,-10,23,14,164*
Nc1ncnc2c1ncn2[C@@H]1O[C@H](CCC(=O)NCc2ccccc2)[C@@H](O)[C@H]1O,-10,.,-93*,.,.
CC(=O)Nc1cc[n+](CC(=O)c2ccc(Cl)cc2)cc1,-22,-33*,10,1,2
CCOC(=O)C1CCCN(Cc2ccccc2C)C1 (stereo not drawn),-30,-17,-64*,-6,5
Cc1ccc(CNC(=O)CN2C(=O)COc3ccc(S(=O)(=O)N4CCC(C)CC4)cc32)cc1,-10,19,.,4,5
O=C(CSc1cn(CCNC(=O)c2cccc(C(F)(F)F)c2)c2ccccc12)Nc1ccc2c(c1)OCCO2,11,-4,.,-4,0
CCOC(=O)c1ccc(NC(=O)CN2CCN(C(=O)c3ccco3)CC2)cc1,36*,10,15,-6,7
O=C(NCc1ccc2c(c1)OCO2)c1ccc2c(c1)N(Cc1c(F)cccc1Cl)C(=O)c1ccccc1S2,-7,-2,.,0,3
O=P(c1ccccc1)(c1ccccc1)C(O)c1cccs1 (stereo not drawn),-16,.,-8,.,.
CC(N=Cc1cc([N+](=O)[O-])ccc1O)c1ccccc1 (stereo not drawn),-4,1,-52*,-3,9
O=c1[nH][nH]c(C(F)(F)F)c1C=Nc1cccc(Cl)c1,0,3,6,1,1
Cc1cc(N2CCOCC2)nc2ccc(Cl)cc12,-5,-17,4,-12,1
O=C(Nc1cccnc1)Nc1cc(Cl)cc(Cl)c1,-9,-33*,18,-11,24
COCCNC(=O)c1ccc(Cn2c(SCC(=O)NC(C)C)nc3ccccc3c2=O)cc1,0,-6,.,-2,0
CCCCN(Cc1ccccc1)C1CCN(Cc2ccccc2)CC1,-23,25,-76*,-4,-4
O=C(Nc1ccc(OC(F)(F)F)cc1)Nc1cccc([N+](=O)[O-])c1,1,-47*,16,-15,30*
CC(=O)Nc1cccc(-c2ccnc3c2CC(C)(C(=O)Nc2cccc(OC(F)(F)F)c2)O3)c1 (stereo not drawn),2,.,32,.,.
SMILES,D3 ag,D1 antagonist,DRD3 antagonist,D1 potentiator,D1 ag
CC1CCC(NC(=O)C2(C)Cc3ccccc3C(=O)N2Cc2ccc(Cl)cc2)CC1 (stereo not drawn),-7,-52*,.,-1,0
COCCNC(=O)C1CC2Cn3c(nc4cc(C)c(C)cc43)C2N1C (stereo not drawn),-8,-78*,-21,-9,1
CCn1c(=O)n(CC(=O)Nc2cc(OC)c(OC)c(OC)c2)c(=O)c2ccccc21,-17,-45*,-21,-5,0
O=C(CN1CCN(C(=O)C2CCC2)CC1)Nc1ccc(F)cc1,-1,-7,-6,4,3
COCCCNC(=O)CSc1nc2c(sc3ccccc32)c(=O)n1CCc1ccc(OC)c(OC)c1,9,-10,.,-1,-1
Cc1ccc2cc(C#N)c(NCc3ccccc3)nc2c1,-5,-33*,-21,-4,3
Cc1cc(C)c(NC(=O)Cc2csc(C)n2)c(Cl)c1,6,12,.,-1,0
CC(C)(C)OC(=O)N1CCC(c2c(C(=O)NCCN3CCC(Cc4ccccc4)CC3)cnn2-c2ccccc2)CC1,-20,-7,.,-3,56*
COCCn1c(=O)[nH]c2cc(C(=O)NCCN3CCN(c4ccccc4F)CC3)ccc2c1=O,13,-18,-56*,-7,1
CCc1ccc(-c2[nH]c3c(c2-c2sc(C)c(C(=O)OC)c2O)c(=O)n(C)c(=O)n3C)cc1,2,9,.,1,7
COc1ccc(N(C(=O)Cc2cccs2)C(C(=O)NC2CCCC2)c2ccncc2)cc1 (stereo not drawn),2,1,11,-5,1
CCCc1nnc(SCC(=O)N2CCCC(C)C2)n1CCOC (stereo not drawn),-7,-3,-58*,0,4
CCOC(=O)c1cnc(N2CCN(c3ccc(C)cc3C)CC2)c2ccccc12,-8,11,.,-2,1
COc1ccc(C(CNC(=O)COc2ccccc2C)N2CCCC2)cc1 (stereo not drawn),-41,-26,?,-2,7
O=C(COc1cccc(Cl)c1)N1CCC(c2nc3ccccc3s2)CC1,4,-16,.,2,5
Cc1ccc(C)c(C(=O)CN2C3=NCCCN3c3ccccc32)c1,-9,22,-8,-1,5
c1ccc(-c2nnc(CN3CCN(c4ccccc4)CC3)o2)cc1,55*,-20,-17,-4,5
Cc1ccc2c(CC(=O)Nc3c(C(=O)c4ccc(C)c(F)c4)oc4ccccc34)coc2c1,-6,-5,.,1,4
CCc1ccc(NC(=O)CSc2nccn(-c3ccc4c(c3)OCCO4)c2=O)cc1,-22,-2,-26,-7,13
CCS(=O)(=O)c1ncc(Cl)c(C(=O)Nc2ccc(S(=O)(=O)N(C)c3ccccc3)cc2)n1,-34,-61*!,?,-18,2
O=C(CN1C(=O)COc2ccccc21)N(CCCN1CCOCC1)CC1CC=CCC1 (stereo not drawn),-58,3,-57*,0,3
Cc1ccccc1OCCCN1CCCC1,-44,.,-60*,.,.
COc1ccccc1-c1noc2ncnc(Nc3cccc(C)c3C)c12,-7,-32*,4,-6,2
O=C1CSC(c2ccccn2)N1c1ccc(Cl)c(Cl)c1 (stereo not drawn),0,6,-11,-4,10
N#Cc1c(NC(=O)C2CCCO2)sc2c1CCCCCC2 (stereo not drawn),-20,-32*,-27,3,6
COc1ccc(C(=O)NNC(=O)C(=O)NC2CCCCC2)cc1,3,-46*,-6,-7,4
O=C(Cn1cnc2ccccc2c1=O)c1ccc(Cl)cc1,0,-42*,8,-3,2
CCOc1ccc(C(=O)Nc2ccc3nc(SCC(=O)N4CCc5ccccc54)sc3c2)cc1,2,-1,.,0,0

# Compound activity: PubChem BioAssay, National Center for Advancing Translational Sciences (NCATS)
